Reference: the supplement of paper PMC8253809

test system: HGGX39 (paediatric high-grade glioma line); test: growth inhibition (% activity, log2 RLU normalised to DMSO / staurosporine); higher = more growth inhibition; conditions: 33 µM
Summary of the method: (§1)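 For each approved drug, the growth-inhibition value is the replicate median of per-plate normalised CellTiter-Glo data. Luminescence was log2-transformed and expressed as % activity between solvent and positive control wells. Drugs were applied in triplicate at a single final concentration of about 33 μM for 7 days at 37 °C, 5% CO2 to pHGG cell lines and H9-derived neural stem cells.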

Structure (SMILES)	growth inhibition
CNC(=O)c1ccc(N2C(=S)N(c3ccc(C#N)c(C(F)(F)F)c3)C(=O)C2(C)C)cc1F	6.4%
O=c1oc2cc(O)ccc2s1	8.04%
CN1CCC(=C2c3ccccc3CC(=O)c3sccc32)CC1	0.272%
CC1=C(C(=O)OC(C)C)C(c2cccc([N+](=O)[O-])c2)C(C(=O)OC2CN(C(c3ccccc3)c3ccccc3)C2)=C(N)N1 (stereo not drawn)	13.3%
C[C@H]1C[C@@H]2[C@H]([C@@H](O)C[C@@]3(C)[C@H]2CC[C@]3(O)C(=O)CO)[C@@]2(C)C=CC(=O)C=C12	-0.0158%
C[C@@H]1CC(=O)NN=C1c1ccc(NN=C(C#N)C#N)cc1	4.26%
Cc1cnc(NC(=O)C2=C(O)c3ccccc3S(=O)(=O)N2C)s1	-0.277%
CCCCCCCCCCCCCCCC[N+](C)(C)CCN(Cc1ccc(OC)cc1)c1ncccn1	59.2%
CC(C)OC(=O)OCOP(=O)(CO[C@H](C)Cn1cnc2c(N)ncnc21)OCOC(=O)OC(C)C	4.93%
C#CCC(Cc1cnc2nc(N)nc(N)c2n1)c1ccc(C(=O)N[C@@H](CCC(=O)O)C(=O)O)cc1 (stereo partly drawn)	22.8%
CCOC(=O)CCC(=O)O[C@H]1[C@H](O[C@@H]2[C@@H](C)[C@H](O[C@H]3C[C@@](C)(OC)[C@@H](O)[C@H](C)O3)[C@@H](C)C(=O)O[C@H](CC)[C@@](C)(O)[C@H](O)[C@@H](C)C(=O)[C@H](C)C[C@@]2(C)O)O[C@H](C)C[C@@H]1N(C)C	-1.58%
Nc1cc(C(Cl)=C(Cl)Cl)c(S(N)(=O)=O)cc1S(N)(=O)=O	2.48%
CCCCC(CC)CN=C(N)N=C(N)NCCCCCCNC(N)=NC(N)=NCC(CC)CCCC (stereo not drawn)	58.4%
C[N+](C)(C)CCCCCC[N+](C)(C)C	-1.88%
CC(C)CN(C[C@@H](O)[C@H](Cc1ccccc1)NC(=O)O[C@H]1CO[C@H]2OCC[C@H]21)S(=O)(=O)c1ccc(N)cc1	-1.58%
NCCc1c[nH]cn1	1.84%
c1ccc2c(CC3=NCCN3)cccc2c1	4.23%
C=CCc1cc(OC)c(O)c(C(=O)NCCO)c1	-1.9%
COc1cc2/c(=N/c3ccc(Br)cc3F)nc[nH]c2cc1OCC1CCN(C)CC1	11.1%
Clc1ccc(C(Cn2ccnc2)OCc2csc3c(Cl)cccc23)c(Cl)c1 (stereo not drawn)	8.8%

Structure (SMILES)	growth inhibition
OCCOCCN1CCN(C2=Nc3ccccc3Sc3ccccc32)CC1	2.86%
CC(C)(C)c1cc(C(C)(C)C)c(NC(=O)c2c[nH]c3ccccc3c2=O)cc1O	22.4%
Nc1ccc(/N=N/c2ccccc2)c(N)n1	-1.17%
CC1(C)O[C@@H]2C[C@H]3[C@@H]4CCC5=CC(=O)C=C[C@]5(C)[C@@]4(F)[C@@H](O)C[C@]3(C)[C@]2(C(=O)CO)O1	2.88%
C[C@H]1c2cccc(O)c2C(=O)C2=C(O)[C@]3(O)C(=O)C(C(N)=O)=C(O)[C@@H](N(C)C)[C@@H]3[C@@H](O)[C@@H]21	6.11%
CCc1cc2c(cc1CC)CC(NC[C@H](O)c1ccc(O)c3[nH]c(=O)ccc13)C2	0.343%
COc1cc2c(cc1O)CC[C@@H]1[C@@H]2CC[C@]2(C)[C@@H](O)CC[C@@H]12	13.2%
CN(CCOc1ccc(NS(C)(=O)=O)cc1)CCc1ccc(NS(C)(=O)=O)cc1	-2.37%
NC[C@H](O)c1ccc(O)c(O)c1	3.45%
NC(=O)C(c1ccccc1)(c1ccccc1)[C@@H]1CCN(CCc2ccc3c(c2)CCO3)C1	4.33%
O=C(O)c1ccc(-n2nc(-c3ccccc3O)nc2-c2ccccc2O)cc1	-2%
CN(C/C=C/c1ccccc1)Cc1cccc2ccccc12	1.84%
CC(C)/N=c1\cc2n(-c3ccc(Cl)cc3)c3ccccc3nc-2cc1Nc1ccc(Cl)cc1	10%
Nc1ccc(C(=O)O)c(O)c1	1.12%
CN1CCN(CCCN2c3ccccc3Sc3ccc(Cl)cc32)CC1	3.02%
O=c1ccn([C@@H]2O[C@H](CO)[C@@H](O)[C@H]2O)c(=O)[nH]1	0.73%
Oc1c(Cl)cc(Cl)c2cccnc12	6.44%
COC1C(O)CC(=O)OC(C)CC=CC=CC(OC2CCC(N(C)C)C(C)O2)C(C)CC(CC=O)C1OC1OC(C)C(OC2CC(C)(O)C(O)C(C)O2)C(N(C)C)C1O (stereo not drawn)	1.26%
CC[C@H](C)C[C@H](C)CCCCCCCCC(=O)N[C@H]1C[C@@H](O)[C@@H](NCCN)NC(=O)[C@@H]2[C@@H](O)CCN2C(=O)[C@H]([C@H](O)CCN)NC(=O)[C@H]([C@H](O)[C@@H](O)c2ccc(O)cc2)NC(=O)[C@@H]2C[C@@H](O)CN2C(=O)[C@H]([C@@H](C)O)NC1=O	2.93%

test system: HGGX6 (H3.3 G34R paediatric high-grade glioma line); test: as above; conditions: 33 µM
Summary of the method: as §1

Structure (SMILES)	growth inhibition
CNC(=O)c1ccc(N2C(=S)N(c3ccc(C#N)c(C(F)(F)F)c3)C(=O)C2(C)C)cc1F	1.33%
O=c1oc2cc(O)ccc2s1	3.75%
CN1CCC(=C2c3ccccc3CC(=O)c3sccc32)CC1	2.44%
CC1=C(C(=O)OC(C)C)C(c2cccc([N+](=O)[O-])c2)C(C(=O)OC2CN(C(c3ccccc3)c3ccccc3)C2)=C(N)N1 (stereo not drawn)	15.6%
C[C@H]1C[C@@H]2[C@H]([C@@H](O)C[C@@]3(C)[C@H]2CC[C@]3(O)C(=O)CO)[C@@]2(C)C=CC(=O)C=C12	-2.28%
C[C@@H]1CC(=O)NN=C1c1ccc(NN=C(C#N)C#N)cc1	2.45%
Cc1cnc(NC(=O)C2=C(O)c3ccccc3S(=O)(=O)N2C)s1	-2.36%
CCCCCCCCCCCCCCCC[N+](C)(C)CCN(Cc1ccc(OC)cc1)c1ncccn1	62%
CC(C)OC(=O)OCOP(=O)(CO[C@H](C)Cn1cnc2c(N)ncnc21)OCOC(=O)OC(C)C	2.27%
C#CCC(Cc1cnc2nc(N)nc(N)c2n1)c1ccc(C(=O)N[C@@H](CCC(=O)O)C(=O)O)cc1 (stereo partly drawn)	24%
CCOC(=O)CCC(=O)O[C@H]1[C@H](O[C@@H]2[C@@H](C)[C@H](O[C@H]3C[C@@](C)(OC)[C@@H](O)[C@H](C)O3)[C@@H](C)C(=O)O[C@H](CC)[C@@](C)(O)[C@H](O)[C@@H](C)C(=O)[C@H](C)C[C@@]2(C)O)O[C@H](C)C[C@@H]1N(C)C	-2.75%
Nc1cc(C(Cl)=C(Cl)Cl)c(S(N)(=O)=O)cc1S(N)(=O)=O	1.57%
CCCCC(CC)CN=C(N)N=C(N)NCCCCCCNC(N)=NC(N)=NCC(CC)CCCC (stereo not drawn)	59.5%
C[N+](C)(C)CCCCCC[N+](C)(C)C	-5.38%
CC(C)CN(C[C@@H](O)[C@H](Cc1ccccc1)NC(=O)O[C@H]1CO[C@H]2OCC[C@H]21)S(=O)(=O)c1ccc(N)cc1	0.0431%
NCCc1c[nH]cn1	3.55%
c1ccc2c(CC3=NCCN3)cccc2c1	-1.48%
C=CCc1cc(OC)c(O)c(C(=O)NCCO)c1	-0.129%
COc1cc2/c(=N/c3ccc(Br)cc3F)nc[nH]c2cc1OCC1CCN(C)CC1	10.7%
Clc1ccc(C(Cn2ccnc2)OCc2csc3c(Cl)cccc23)c(Cl)c1 (stereo not drawn)	6.02%

Structure (SMILES)	growth inhibition
OCCOCCN1CCN(C2=Nc3ccccc3Sc3ccccc32)CC1	2.19%
CC(C)(C)c1cc(C(C)(C)C)c(NC(=O)c2c[nH]c3ccccc3c2=O)cc1O	15.2%
Nc1ccc(/N=N/c2ccccc2)c(N)n1	-3.08%
CC1(C)O[C@@H]2C[C@H]3[C@@H]4CCC5=CC(=O)C=C[C@]5(C)[C@@]4(F)[C@@H](O)C[C@]3(C)[C@]2(C(=O)CO)O1	0.928%
C[C@H]1c2cccc(O)c2C(=O)C2=C(O)[C@]3(O)C(=O)C(C(N)=O)=C(O)[C@@H](N(C)C)[C@@H]3[C@@H](O)[C@@H]21	0.474%
CCc1cc2c(cc1CC)CC(NC[C@H](O)c1ccc(O)c3[nH]c(=O)ccc13)C2	-1.65%
COc1cc2c(cc1O)CC[C@@H]1[C@@H]2CC[C@]2(C)[C@@H](O)CC[C@@H]12	11.7%
CN(CCOc1ccc(NS(C)(=O)=O)cc1)CCc1ccc(NS(C)(=O)=O)cc1	-1.41%
NC[C@H](O)c1ccc(O)c(O)c1	1.96%
NC(=O)C(c1ccccc1)(c1ccccc1)[C@@H]1CCN(CCc2ccc3c(c2)CCO3)C1	2.82%
O=C(O)c1ccc(-n2nc(-c3ccccc3O)nc2-c2ccccc2O)cc1	-3.44%
CN(C/C=C/c1ccccc1)Cc1cccc2ccccc12	2.12%
CC(C)/N=c1\cc2n(-c3ccc(Cl)cc3)c3ccccc3nc-2cc1Nc1ccc(Cl)cc1	7.37%
Nc1ccc(C(=O)O)c(O)c1	1.72%
CN1CCN(CCCN2c3ccccc3Sc3ccc(Cl)cc32)CC1	1.39%
O=c1ccn([C@@H]2O[C@H](CO)[C@@H](O)[C@H]2O)c(=O)[nH]1	-4.51%
Oc1c(Cl)cc(Cl)c2cccnc12	-1.25%
COC1C(O)CC(=O)OC(C)CC=CC=CC(OC2CCC(N(C)C)C(C)O2)C(C)CC(CC=O)C1OC1OC(C)C(OC2CC(C)(O)C(O)C(C)O2)C(N(C)C)C1O (stereo not drawn)	1.89%
CC[C@H](C)C[C@H](C)CCCCCCCCC(=O)N[C@H]1C[C@@H](O)[C@@H](NCCN)NC(=O)[C@@H]2[C@@H](O)CCN2C(=O)[C@H]([C@H](O)CCN)NC(=O)[C@H]([C@H](O)[C@@H](O)c2ccc(O)cc2)NC(=O)[C@@H]2C[C@@H](O)CN2C(=O)[C@H]([C@@H](C)O)NC1=O	-1.44%
